How the values were obtained:
Assay in all cases: DAPPL (digital affinity profiling via proximity ligation, sequencing); 10 mM Tris-HCl pH 7.5, 50 mM NaCl, 1 mM DTT, 4% glycerol, room temperature, 30 min; GST-TFs on glutathione beads, 16-mer random dsDNA library, 0.1% formaldehyde crosslink after washing; high values mean tight binding
[1] = biological target: T1, FEV (Homo sapiens, UniProt Q99581 1-238); details: protein: recombinant; tags: N-terminal GST; dsDNA, one strand shown
T1 sequence: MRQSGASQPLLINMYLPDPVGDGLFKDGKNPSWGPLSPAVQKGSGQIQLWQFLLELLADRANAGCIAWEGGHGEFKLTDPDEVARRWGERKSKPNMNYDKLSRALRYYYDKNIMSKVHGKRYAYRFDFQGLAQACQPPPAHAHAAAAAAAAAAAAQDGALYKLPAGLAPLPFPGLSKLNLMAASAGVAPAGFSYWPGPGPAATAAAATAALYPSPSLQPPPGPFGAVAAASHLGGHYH
Outline: (§1)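 Binding signal is defined as a hexamer's read frequency for one factor over its frequency for the tag-only sample. To obtain reads, GST-fused human transcription factors were expressed in yeast, captured on glutathione beads, barcoded with DNA and pooled with that sample. Pools met 200 nmole of a 16-mer random double-stranded DNA library in Tris/NaCl/DTT/glycerol buffer for 30 min at room temperature before washing, 0.1% formaldehyde crosslinking, proximity ligation (BsaI/T4 ligase, 1 h, 37 °C), PCR and Illumina NextSeq500 sequencing.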

[2] = biological target: ETV5 (Homo sapiens, UniProt P41161 1-510); details: protein: recombinant; tags: N-terminal GST; dsDNA, one strand shown
Chain of ETV5 (P41161 whole entry): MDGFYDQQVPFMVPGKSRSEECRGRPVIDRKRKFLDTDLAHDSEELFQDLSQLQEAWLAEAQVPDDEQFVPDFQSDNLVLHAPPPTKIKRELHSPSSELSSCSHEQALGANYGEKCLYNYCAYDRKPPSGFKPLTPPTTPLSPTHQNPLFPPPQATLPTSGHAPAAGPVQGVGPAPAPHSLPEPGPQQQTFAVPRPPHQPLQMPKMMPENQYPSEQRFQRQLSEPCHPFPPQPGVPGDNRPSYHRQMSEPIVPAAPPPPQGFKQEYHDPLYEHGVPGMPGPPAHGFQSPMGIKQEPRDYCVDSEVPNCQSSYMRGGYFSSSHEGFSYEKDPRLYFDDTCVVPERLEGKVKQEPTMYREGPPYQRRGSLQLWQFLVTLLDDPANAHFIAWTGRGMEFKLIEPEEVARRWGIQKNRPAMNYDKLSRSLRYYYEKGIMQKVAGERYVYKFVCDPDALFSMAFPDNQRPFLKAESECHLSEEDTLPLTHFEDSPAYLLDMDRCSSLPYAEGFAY
Outline: as §1

[3] = biological target: HSF1 (Homo sapiens, UniProt Q00613 1-529); details: protein: recombinant; tags: N-terminal GST; chain copies: 3; dsDNA, one strand shown
Chain of HSF1 (Q00613 whole entry): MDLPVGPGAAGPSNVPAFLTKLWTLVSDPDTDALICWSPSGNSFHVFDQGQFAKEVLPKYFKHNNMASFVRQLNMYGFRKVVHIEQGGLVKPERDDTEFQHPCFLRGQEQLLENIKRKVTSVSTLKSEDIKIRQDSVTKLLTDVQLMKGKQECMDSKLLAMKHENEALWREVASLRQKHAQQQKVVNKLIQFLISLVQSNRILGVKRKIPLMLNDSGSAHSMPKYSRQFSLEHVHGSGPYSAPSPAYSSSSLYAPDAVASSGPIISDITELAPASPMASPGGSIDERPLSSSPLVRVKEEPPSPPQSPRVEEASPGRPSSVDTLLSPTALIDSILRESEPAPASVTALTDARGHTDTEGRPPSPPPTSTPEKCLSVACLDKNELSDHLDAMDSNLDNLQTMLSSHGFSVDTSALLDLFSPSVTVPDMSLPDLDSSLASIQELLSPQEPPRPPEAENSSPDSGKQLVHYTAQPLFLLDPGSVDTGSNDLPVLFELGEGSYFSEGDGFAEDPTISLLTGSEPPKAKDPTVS
Outline: as §1

[4] = biological target: T2, SPIC (Homo sapiens, UniProt Q8N5J4 1-248); details: protein: recombinant; tags: N-terminal GST; dsDNA, one strand shown
T2 sequence: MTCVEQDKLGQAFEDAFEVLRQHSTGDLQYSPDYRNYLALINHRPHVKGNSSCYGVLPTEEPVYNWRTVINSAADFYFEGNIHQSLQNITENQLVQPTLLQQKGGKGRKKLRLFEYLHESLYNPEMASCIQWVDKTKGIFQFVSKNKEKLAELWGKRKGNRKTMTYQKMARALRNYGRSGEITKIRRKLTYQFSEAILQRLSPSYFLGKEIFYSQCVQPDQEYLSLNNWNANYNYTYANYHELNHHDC
Outline: as §1

[5] = biological target: ELF4 (Homo sapiens, UniProt Q99607 1-663); details: protein: recombinant; tags: N-terminal GST; dsDNA, one strand shown
Chain of ELF4 (Q99607 whole entry): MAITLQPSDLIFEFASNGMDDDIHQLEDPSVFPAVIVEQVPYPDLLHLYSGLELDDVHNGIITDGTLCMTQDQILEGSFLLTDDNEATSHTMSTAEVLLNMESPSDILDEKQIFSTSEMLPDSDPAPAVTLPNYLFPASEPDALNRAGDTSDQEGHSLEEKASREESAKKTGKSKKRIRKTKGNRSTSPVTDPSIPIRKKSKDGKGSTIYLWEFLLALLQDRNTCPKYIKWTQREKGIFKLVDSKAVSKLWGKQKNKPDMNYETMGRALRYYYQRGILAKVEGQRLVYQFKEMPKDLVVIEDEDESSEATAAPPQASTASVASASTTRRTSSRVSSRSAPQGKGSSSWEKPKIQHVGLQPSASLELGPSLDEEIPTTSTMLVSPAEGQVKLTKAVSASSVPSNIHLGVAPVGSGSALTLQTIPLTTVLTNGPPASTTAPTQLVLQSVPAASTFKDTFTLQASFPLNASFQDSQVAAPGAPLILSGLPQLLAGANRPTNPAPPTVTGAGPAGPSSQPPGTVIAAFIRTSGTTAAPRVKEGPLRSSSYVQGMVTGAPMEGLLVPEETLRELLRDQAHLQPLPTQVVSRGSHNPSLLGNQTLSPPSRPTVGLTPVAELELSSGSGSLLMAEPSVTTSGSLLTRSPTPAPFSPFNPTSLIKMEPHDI
Outline: as §1

[6] = biological target: T3, ELK4 (Homo sapiens, UniProt P28324-2 1-405); details: protein: recombinant; tags: N-terminal GST; dsDNA, one strand shown
T3 sequence: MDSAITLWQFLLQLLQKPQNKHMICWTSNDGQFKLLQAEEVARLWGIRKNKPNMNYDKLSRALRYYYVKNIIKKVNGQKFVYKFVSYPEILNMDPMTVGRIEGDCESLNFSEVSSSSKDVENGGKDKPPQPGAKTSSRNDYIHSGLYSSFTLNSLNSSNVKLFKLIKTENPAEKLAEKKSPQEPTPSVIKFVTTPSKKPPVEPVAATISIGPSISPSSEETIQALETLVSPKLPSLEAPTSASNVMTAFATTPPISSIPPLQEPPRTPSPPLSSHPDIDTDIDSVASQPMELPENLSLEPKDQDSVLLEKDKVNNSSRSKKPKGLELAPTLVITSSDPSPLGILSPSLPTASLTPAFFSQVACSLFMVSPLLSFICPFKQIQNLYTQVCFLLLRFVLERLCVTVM
Outline: as §1

[7] = biological target: T4, ETV2 (Homo sapiens, UniProt O00321 1-342); details: protein: recombinant; tags: N-terminal GST; dsDNA, one strand shown
T4 sequence: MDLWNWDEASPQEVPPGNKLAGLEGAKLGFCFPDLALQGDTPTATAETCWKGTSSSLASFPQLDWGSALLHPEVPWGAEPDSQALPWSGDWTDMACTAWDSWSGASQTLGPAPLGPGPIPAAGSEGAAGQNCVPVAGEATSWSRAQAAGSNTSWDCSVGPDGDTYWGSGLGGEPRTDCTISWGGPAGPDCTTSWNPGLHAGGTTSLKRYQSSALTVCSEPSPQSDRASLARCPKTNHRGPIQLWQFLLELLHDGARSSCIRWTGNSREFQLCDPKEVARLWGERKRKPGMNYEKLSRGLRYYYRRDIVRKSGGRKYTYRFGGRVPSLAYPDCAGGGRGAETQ
Outline: as §1

[8] = biological target: T5, ELF3 (Homo sapiens, UniProt P78545 1-371); details: protein: recombinant; tags: N-terminal GST; dsDNA, one strand shown
T5 sequence: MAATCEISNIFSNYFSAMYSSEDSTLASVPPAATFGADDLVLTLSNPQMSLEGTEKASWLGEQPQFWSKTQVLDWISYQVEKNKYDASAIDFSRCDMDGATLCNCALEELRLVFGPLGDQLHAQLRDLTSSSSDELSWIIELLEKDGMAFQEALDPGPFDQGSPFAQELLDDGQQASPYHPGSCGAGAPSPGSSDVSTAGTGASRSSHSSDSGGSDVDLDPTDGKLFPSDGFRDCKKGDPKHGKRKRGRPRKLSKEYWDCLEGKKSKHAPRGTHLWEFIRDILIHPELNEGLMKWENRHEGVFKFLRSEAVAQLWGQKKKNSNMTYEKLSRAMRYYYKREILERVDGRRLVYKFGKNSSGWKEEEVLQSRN
Outline: as §1

[9] = biological target: CRX (Homo sapiens, UniProt O43186 1-299); details: protein: recombinant; tags: N-terminal GST; dsDNA, one strand shown
Chain of CRX (O43186 whole entry): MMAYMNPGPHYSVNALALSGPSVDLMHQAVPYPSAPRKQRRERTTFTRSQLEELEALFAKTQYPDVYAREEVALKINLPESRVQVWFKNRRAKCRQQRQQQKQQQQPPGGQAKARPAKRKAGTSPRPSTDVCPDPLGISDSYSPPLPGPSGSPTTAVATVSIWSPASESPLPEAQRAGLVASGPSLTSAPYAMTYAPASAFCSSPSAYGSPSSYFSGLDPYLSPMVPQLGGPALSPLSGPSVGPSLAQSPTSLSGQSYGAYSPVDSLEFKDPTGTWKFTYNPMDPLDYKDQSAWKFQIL
Outline: as §1

GCTAGC
binding signal [1]: 1.31 fold enrichment (6-mer frequency, TF over GST control) | binding signal [2]: 1.24 fold enrichment (6-mer frequency, TF over GST control) | binding signal [3]: 1.19 fold enrichment (6-mer frequency, TF over GST control) | binding signal [4]: 1.28 fold enrichment (6-mer frequency, TF over GST control) | binding signal [5]: 1.3 fold enrichment (6-mer frequency, TF over GST control) | binding signal [6]: 1.23 fold enrichment (6-mer frequency, TF over GST control) | binding signal [7]: 1.39 fold enrichment (6-mer frequency, TF over GST control) | binding signal [8]: 1.2 fold enrichment (6-mer frequency, TF over GST control) | binding signal [9]: 1.05 fold enrichment (6-mer frequency, TF over GST control)

Reference: paper PMC7862700, “An all-to-all approach to the identification of sequence-specific readers for epigenetic DNA modifications on cytosine”
